The results in this text go back to ChEMBL document CHEMBL3988442, “University of Dundee, Small-Polar-MMV Screening Library” (2021).

Molecules are shown by their SMILES. Among all 48,000 compounds or so, about 13,000 (27%) showed an effect of 50% or more. The list shows a part of the results.

This assay has as its system Wolbachia pipientis. Kind of assay: Anti-Wolbachia Cell-Based Screen. It is filed as functional. Set-up: scale not given: in the data most compounds retested in dose-response had high values. As to conditions: 5 µM.
Take `CN1CCOC[C@H]1c1nc(-c2ccc(F)cc2F)c[nH]1`: the “Percent Effect” value is 2.014%. Consider `CC(=O)N1CCN(C(=O)Nc2ccccc2)CC2(CC(=O)N(C)C2)C1` (stereo not drawn), for which the “Percent Effect” value came to -20.73%. As for `CC(C)[C@H]1CN(Cc2ccccn2)C[C@@H]1NS(=O)(=O)C1CC1`, the “Percent Effect” value is on record as -5.384%. On to `CN1CCOC(C(=O)Nc2ccc3[nH]nnc3c2)C1` (stereo not drawn), for which the “Percent Effect” value stood at 3.877%. For `COCCC(=O)N1CCN(CC(C)C)c2nc(C)ccc2C1.O=C(O)C(F)(F)F` the value was 6.482%; for `CN(Cc1nccs1)C1CCN(c2ncccn2)CC1`, -5.116%; for `CCc1nc(N2CCCC(CO)(CCOC)C2)ncc1C` (stereo not drawn), 2.131%. In the case of `CCN(CC)S(=O)(=O)c1ccc(OC)c(NC(=O)CSC)c1`, the “Percent Effect” value was -7.74%. For `COC[C@@]12CCO[C@@H]1CCN(C(=O)Cc1ccccc1F)C2` the value was 7.252%; for `CCOC1CCCN(C(=O)c2sccc2-n2cnnn2)C1` (stereo not drawn), -3.669%. With `Cc1ccc(-c2nc(CNS(=O)(=O)N(C)C)[nH]c2-c2ccccn2)cc1` the figure was 19.45%; with `O=C(CC1=CCCCC1)NCCc1csc(N2CCCC2)n1`, -4.83%; with `CC(OCC(F)(F)F)C(=O)N1CCN(S(C)(=O)=O)CC1` (stereo not drawn), -14.66%.

For the molecule `CC1(C)COCCN1C(=O)Cc1csc(Cc2ccccn2)n1`, the “Percent Effect” value turned out to be -7.387%. Regarding `CN(C)c1cccc(C2CCCN2c2nc3c(cnn3C)c(=O)[nH]2)c1` (stereo not drawn), the “Percent Effect” value is on record as 1.208%. For `C=Cn1ncc(CN2CCc3nc(-c4ccncc4)nc(O)c3C2)c1C` the value was 95.82%; for `Cc1ccc2nc(CN3CCCC3c3cccnc3)cc(O)c2c1` (stereo not drawn), 7.141%. With `CC(C)CC(=O)N1CC[C@@H]2CN(Cc3cccnc3)S(=O)(=O)[C@@H]2CC1` the figure was 111.2%; with `C=C(C)COc1ccccc1NC(=O)N1CCOCC(CO)C1` (stereo not drawn), -7.017%; with `CN1CCC(C(=O)N2CCN(Cc3cccc(Cl)c3)CC2)CC1=O` (stereo not drawn), 1.504%. With `Cc1cnn(CC2CN(c3ncnc4c3CCC4)CCO2)c1` (stereo not drawn) the figure was -34.52%; with `CNCc1ccc([C@@H]2CN(C(C)=O)C[C@H]2C(=O)N(C)C)cc1.Cl`, 99.26%; with `Cc1ccc(CN2CCCC3(CCN(Cc4ccc(C)o4)C3)C2)o1` (stereo not drawn), 14.2%.

As for `CCN1CCc2cc(C(=O)N(C)C)c(NCC3CC3)nc2CC1`, the “Percent Effect” value came out at 103.3%.

As to `O=C(N[C@@H]1CN(c2ncccn2)[C@@H]2CCCO[C@@H]21)c1cnccn1`, the “Percent Effect” value was -12.54%. For `O=C(NCc1ccccc1CN1CCOCC1)c1ccc(Br)cc1F` the value was -0.3449%; for `C[C@@H]1CN(Cc2ccc(-c3ccncc3)cc2F)CC(C(N)=O)O1` (stereo partly drawn), -2.76%; for `Cc1noc(-c2ccnc(N3CCCN(C4CCOCC4)CC3)c2)n1`, -8.48%. On to `COCc1ccc(C(=O)N2CCCN(Cc3cscn3)CC2)cc1`, for which the “Percent Effect” value was determined as 110%. With `O=C(Nc1ccc(-c2nc3c([nH]2)CCNC3)cc1)N1CCCC1` the figure was -0.2771%; with `COc1cnc(N2CCC(c3ncc[nH]3)CC2)nc1`, 16.53%. As to `Cc1cc(C(F)(F)F)cc(N2CCN(Cc3ccccc3)CC(O)C2)n1` (stereo not drawn), the “Percent Effect” value is recorded as -8.979%. With `Cc1ccc2nc(CN3CCN(C4CCCCC4)C(=O)C3)cc(O)c2c1` the figure was -5.19%; with `Cc1cc(C)n(CC2CCCN2Cc2cscn2)n1` (stereo not drawn), -19.73%; with `Cc1ccc(C(O)CNC(=O)c2cccnc2O)cc1` (stereo not drawn), -65.97%. With `CC(C)CNC(=O)CN(C)S(C)(=O)=O` the figure was 111.5%. For `CN(CC1CCCCO1)c1nncc(-c2cccc(F)c2)n1` (stereo not drawn) the value was -2.947%; for `COc1ccc(C)cc1C1(CNc2cn[nH]c(=O)c2Cl)CCOCC1`, 1.939%.

In the case of `O=C(c1ccc(Cl)o1)N1CCCN(Cc2cscn2)CC1`, the “Percent Effect” value was found to be 4.253%. With `CCS(=O)(=O)N1CCCC(c2nccn2Cc2ccccn2)C1` (stereo not drawn) the figure was -4.348%.

For the molecule `CN(Cc1ccc(N(C)C)cc1)C(=O)CS(=O)(=O)c1ccc(Cl)cc1`, the “Percent Effect” value is on record as -13.85%. For `Cc1cccc(NC(=O)Cn2ncc(SCC(N)=O)c(Cl)c2=O)c1C` the value was -8.805%; for `CCN(CC)S(=O)(=O)N1CCCN(CC(=O)NC(C)C)CC1`, -10.54%. With `CN1CCN(Cc2nc3ccccc3[nH]2)[C@H]2CS(=O)(=O)C[C@H]21` the figure was -11.18%; with `CC1CN(CC(=O)NCc2cccs2)CCN1c1nccs1` (stereo not drawn), 105.4%. Take `O=C(N1CCOCC1CO)C1(c2cccs2)CCCC1` (stereo not drawn): the “Percent Effect” value is listed as 1.205%. With `Cn1cc(N2C(=O)CC[C@@H]3[C@H]2CCN3Cc2cccc(C#N)c2)cn1.O=C(O)C(F)(F)F.O=C(O)C(F)(F)F` the figure was 96.87%. In the case of `Cn1ccnc1CN1CCC2(CCC(=O)N2CCN2CCCC2)CC1.O=C(O)C(F)(F)F.O=C(O)C(F)(F)F`, the “Percent Effect” value is reported as 107.9%. With `CC(C(=O)NCc1cccc(N2CC=CC2)c1)n1cccn1` (stereo not drawn), the “Percent Effect” value is -4.465%. `Cc1cc(-c2nn3c(C)nnc3s2)n[nH]1`: the “Percent Effect” value came to 0.3213%. With `CCCN1CCC(CC(=O)N(C)CC(=O)c2ccc(O)cc2)CC1` the figure was -25.77%; with `CN1CC2(CCN(C(=O)CCCOCc3ccccc3)C2)OC1=O` (stereo not drawn), 107.9%.

For the molecule `Cc1ccc(NC(=O)NCC2(N3CCOCC3)CCSC2)c(C)c1` (stereo not drawn), the “Percent Effect” value was -11.49%. For `O=C(c1ccn(-c2ccc(F)cc2)n1)N1CCCC(n2ccnc2)C1` (stereo not drawn) the value was 97.03%; for `Cc1nccnc1CCC1COCCN1C(=O)CCc1c(C)noc1C` (stereo not drawn), 121.1%. With `CN(C)CCOc1ccc(CNC(=O)c2cccc(Cl)c2Cl)cc1` the figure was 13.68%; with `CC(C)C(=O)N1CCC2(COCc3cnc(-c4cccnc4)nc32)C1` (stereo not drawn), 110.7%. For `Cc1ccc(CNS(=O)(=O)CC2=NC(=O)n3cccc3C2=O)cc1`, the “Percent Effect” value is 16.21%. Consider `COc1nn(C)c2c1CCCN(C(=O)c1ccccc1)C2`, for which the “Percent Effect” value is -3.094%. With `Cc1noc(C2CCN(C(C)c3nc(C(C)(C)C)no3)CC2)n1` (stereo not drawn) the figure was 4.561%; with `Cn1ncnc1NCc1ccc(F)cc1`, 113.5%; with `COCCCN1CCC(N(Cc2noc(C)n2)C(C)=O)C1` (stereo not drawn), 116.1%. For `Cc1cc(C)c(C(=O)N2CCN(c3ncccc3C#N)CC2)c(=O)[nH]1` the value was -2.204%. With `Cc1ccc(N2CCCC(NCc3ccc(-n4ccnc4)cc3)C2)nn1` (stereo not drawn) the figure was 9.457%.

For `CCS(=O)(=O)N1CCC[C@]2(C(=O)N(C)C)CN(c3ncccn3)C[C@@H]2C1.O=C(O)C(F)(F)F`, the “Percent Effect” value was found to be -12.08%. For `CNC(=O)[C@H]1C[C@@H]2CN(S(=O)(=O)c3ccccc3)C[C@@H]2N1C(C)=O` the value was -8.592%; for `CC(C)N(Cc1cccnc1)C(=O)CNc1ccc(C#N)cc1`, -12.71%; for `Cc1noc(Cl)c1CC(=O)NCCOc1ccc(F)cc1F`, 16.27%.
